From PubChem BioAssay
V-ATPase pHluor: regulators of yeast V-ATPase proton pumping, primary screen, pHLuorin cytosolic pH fluorescence | S. cerevisiae | response, % at 10 µM | hit rate 0.37% among 350,000 | AID 504577, 2011; in the data active = response mostly above about 7.3%, no sharp cut-off; inactive = mostly below about 5.4%; note: actives read high
ADAM17 inh: ADAM17 inhibitors, primary screen, biochemical, QFRET | hit rate 0.83% among 370,000 | inhibition, % at 6.95 µM | AID 720648, 2013 | recombinant ADAM17, EDANS/DABCYL FRET peptide cleavage;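 active = inhibition above the mean of compounds lying between control limits plus 3 SD, set per campaign, cut at about 8.5% in these data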;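 note: 0% = DMSO-only wells as the low control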
proKLK7 act: proKLK7 zymogen activators, primary screen, biochemical, fluorescence intensity; Kallikrein-7 (Homo sapiens), P49862; purified proKLK7, EDANS-DABCYL substrate fluorescence; 100% is mature enzyme control, 0% vehicle; activation, % at 7 µM; hit rate 0.9% among 370,000;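 active = activation above the mean of all tested compounds plus 3 SD, computed per campaign excluding outliers beyond control limits, cut at about 13% in these data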
Target sequence (P49862 whole entry, looked up): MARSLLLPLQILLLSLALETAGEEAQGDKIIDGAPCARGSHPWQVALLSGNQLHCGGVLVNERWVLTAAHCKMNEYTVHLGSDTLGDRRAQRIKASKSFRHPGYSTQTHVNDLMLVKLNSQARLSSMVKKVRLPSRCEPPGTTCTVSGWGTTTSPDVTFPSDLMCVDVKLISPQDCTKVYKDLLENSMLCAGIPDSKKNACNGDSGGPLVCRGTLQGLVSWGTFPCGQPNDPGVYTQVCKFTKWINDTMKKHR
ADAM10 inh: human ADAM10 inhibitors, primary screen, biochemical, QFRET, HTS; Disintegrin and metalloproteinase domain-containing protein 10 (Homo sapiens), O14672; recombinant ADAM10, EDANS/DABCYL FRET peptide cleavage, 3 h; inhibition, % at 7 µM; hit rate 0.62% among 370,000; AID 720582, 2013;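 active = inhibition above a per-campaign cutoff equal to the mean of compounds falling between control-based bounds plus 3 SD, cut at about 20% in these data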;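 note: 0% = DMSO wells while the 100% control is not disclosed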
KLK7 act conf: proKLK7 zymogen activators, confirmation, biochemical, fluorescence intensity, triplicate; hit rate 68% among 3,200; purified proKLK7, EDANS-DABCYL substrate fluorescence; scaled: vehicle 0, mature enzyme 100; activation, % at 7 µM; shares compounds with proKLK7 act; AID 686949, 2013;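 active = activation, as change over the incubation, above the mean of all tested compounds plus 3 SD, cut at about 13% in these data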
EDANS-DABCYL int: EDANS-DABCYL substrate optical interference, artefact control for kallikrein-7 zymogen activator project, biochemical, fluorescence intensity, high throughput. shares compounds with proKLK7 act. activation, % at 7 µM. hit rate 80% among 3,200. no enzyme, 4 h; solvent 0%, active enzyme control 100%;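 active = activation above the all-compound mean plus 3 SD, ignoring values outside control-based bounds, cut at about 4.8% in these data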;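 note: value is the 4 h activation minus the activation read at time zero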
An asterisk follows results filed as active; i = inactive; · = not tested or not shown. Only some compounds are listed: those with a hit (about 2.3% of all), similar ones and a draw of the others.

SMILES	V-ATPase pHluor	ADAM17 inh	proKLK7 act	ADAM10 inh	KLK7 act conf	EDANS-DABCYL int
O=C(O)c1cccc(CN2C(=O)SC(Nc3cccc4ccccc34)C2=O)c1 (stereo unspecified)	-1	-31	60*	-95	62*	69*
N#CCCCc1cn(-c2cccc(-c3noc4c3C(=O)N(CC(=O)N3CCOCC3)CC4)c2)nn1	·	-1	0	1	·	·
Cc1ccc(CN2CC(N3CCC[C@@H]3C)CS2(=O)=O)cc1 (stereo partly specified)	·	-5	0	-7	·	·
O=[n+]1cc(-c2cc3ccccc3o2)n([O-])c2c1CCCC2	2	-45	15*	-162	12	18*
Cc1ccc(/C(N)=N/OC(=O)CN(C)S(=O)(=O)c2ccc(C)cc2)cc1	-3	0	0	9	·	·
CC(C#N)(NC(=O)COC(=O)c1ccccc1NCCO)C1CC1 (stereo unspecified)	4	i	19*	i	25*	34*
CC(=O)Nc1nc2ncccn2c1-c1ccc(C)cc1	·	-339	23*	i	48*	50*
COc1cccc(-c2cnc(C(O)c3cccc(OC)c3)[nH]2)c1 (stereo unspecified)	·	-2	0	-1	·	·
C=C(C)COc1ccc(-c2[nH]ncc2-c2ccc(OC)cc2)c(O)c1	-4	6	0	16	·	·
O=C(NC1CCCCN(Cc2cccc(Cl)c2)C1=O)c1ccccc1 (stereo unspecified)	·	1	1	8	·	·
CCC(N=c1cc(-c2ccc(OC)c(OC)c2)oc2ccc(C)cc12)C(=O)O (stereo unspecified)	1	-163	19*	i	29*	26*
O=C(O)CCC(=O)c1ccc2ccc3cccc4ccc1c2c34	·	i	26*	i	62*	65*
Cc1cccc(C)c1OCC(O)Cn1ccnc1C (stereo unspecified)	5	0	0	-9	·	·
O=C(C=Cc1ccc(O)c(O)c1)NCC(=O)NC(Cc1ccccc1)C(=O)O (stereo unspecified)	·	-16	-9	-54	·	·
COC(=O)[C@]12CCCCC=C1N(Cc1ccc(OC)cc1)C(=O)[C@@H]2CC(=O)NCc1ccc(OC)c(OC)c1	·	7	0	6	·	·
c1ccc(-c2nc(N3CCCCC3)nc3ccccc23)cc1	-2	-143	22*	-457	-69	-50
CCN(CC)S(=O)(=O)c1ccc(C(=O)Nc2cc3oc4ccccc4c3cc2OC)cc1	4	1	-5	2	·	·
O=C(COC(=O)c1cc(F)c(F)cc1Cl)NC1CC1	1	-2	0	-2	·	·
CC[C@]12c3[nH]c4cc(-c5ccco5)ccc4c3CCN1C(=O)[C@@H](CC(=O)NC(C)(C)C)C[C@@H]2C(=O)N1CCN(C(=O)C2CC2)CC1	-1	-181	144*	i	203*	163*
COc1cc(OCc2ccccc2)c2c(CCC(=O)O)cc(=O)oc2c1	-2	i	89*	i	59*	58*
O=C(Nc1nc2c(s1)CCc1ccccc1-2)c1cccs1	0	-3	14*	-2	2	15*
COc1ccccc1-c1coc2c(CN3CCC(C)CC3)c(O)ccc2c1=O	-2	i	57*	i	64*	63*
Cc1cccn2c(=O)c3cc(C(=O)NCCN4CCOCC4)c(=N)n(CCCN4CCOCC4)c3nc12	-2	-494	25*	i	4	8.1*
CC(=O)Nc1cccc(-c2cc3c(c4c2ccn4C)C2CCC3O2)c1 (stereo unspecified)	·	-131	2	i	·	·
N=c1c(C(=O)NCCc2ccccc2)cc2c(=O)n3ccccc3nc2n1CC1CCCO1 (stereo unspecified)	-1	i	99*	i	9	7.7*
SMILES	V-ATPase pHluor	ADAM17 inh	proKLK7 act	ADAM10 inh	KLK7 act conf	EDANS-DABCYL int
CCCC(NS(=O)(=O)c1ccc(C)cc1)C(=O)O (stereo unspecified)	-2	-2	5	3	·	·
CN1CCN(c2c(F)cc3c(=O)c(C(=O)O)cn4c3c2OCN4C)CC1	2	-127	60*	-351	21*	30*
COc1cc2c(c(OC)c1)C(=O)O[C@H](C)C[C@@H]1O[C@H]1CCCCC(=O)C2	·	-5	1	-7	·	·
CN(C(=O)c1cccnc1)c1nnc(-c2cnccn2)s1	1	-7	42*	-9	33*	34*
COc1ccc(-c2nnc(SCC(=O)NN=C/C=C\c3ccco3)n2-c2ccc(OC)cc2)cc1	·	3	0	4	·	·
N#Cc1cc2c(=O)n3ccccc3nc2n(Cc2cccnc2)c1=O	-4	-343	12	i	·	·
CN1C(=O)C2(OCC(COc3ccc(Cl)cc3)O2)c2ccccc21 (stereo unspecified)	0	3	0	8	·	·
O=[N+]([O-])c1ccc(COc2ccccc2CO)cc1	·	4	1	11	·	·
CCC(=O)N1CCc2cc(OC)c(OC)cc2C1COc1ccc(C(=O)OC)cc1 (stereo unspecified)	-4	-2	0	-5	·	·
N/C(=N\N=C\c1ccc(O)c(O)c1)c1nonc1N	3	-15	2	-36	·	·
COC(=O)c1ccc2c(=O)n(CCCCCC(=O)NC3CCCCC3)c(=O)[nH]c2c1	·	-4	-1	-30	·	·
CC1C2=C(CC(C)(C)CC2=O)NC2=C1C(=O)CC(C)(C)C2	-1	i	19*	i	74*	73*
CNC(=S)NNC(=O)c1sc2cc(C(F)(F)F)cnc2c1-c1cccnc1	-2	-140	14*	-417	16*	22*
C#CCNC(=O)C[C@@H]1C(=O)N2CCCC3=C2[C@@]1(C(=O)OC)CCCC3	·	-2	0	-2	·	·
COC(=O)[C@]12C[C@H](CC(=O)N3CCCCC3)C(=O)N(CCC3=CCCCC3)C1=C[C@H](C(C)(C)C)O[C@@H]2C	·	-1	1	-4	·	·
COc1cccc(-n2c(SCC(N)=O)nnc2-c2ccncc2)c1	0	-2	1	0	·	·
CCCCCCCCN1C(=O)[C@@H](CC(=O)NCc2cccc(C(F)(F)F)c2)C[C@@]2(C(=O)OC)C1=C[C@H](COCc1ccccc1)O[C@@H]2C	·	4	0	8	·	·
COc1cc2c(cc1OC)CN(Cc1nc3ccsc3c(=O)[nH]1)CC2	2	-94	31*	-262	8	13*
CCOC(=O)NN1C(=O)c2ccccc2NC1c1ccccc1 (stereo unspecified)	1	-384	20*	i	21*	24*
CCc1c(C)c2ccc(O)c(CN(C)C)c2oc1=O	5	i	56*	i	65*	65*
CCOC(=O)C1=C2c3cc(OC)c(OC)cc3CC(C)(C)N2C(=O)C1=O	-3	-44	24*	-149	5	5.9*
COc1ccccc1N1C(=O)S/C(=C\c2cc(C)n(C)c2C)C1=O	·	1	24*	1	32*	80*
